In PubChem BioAssay (EPA / NIEHS):
Inconclusive results are not listed. Activity calls are given as the source filed them. The calls were made as follows, unless noted: active = hit-call score of the fitted dose curve at least 0.9, where 1 is the maximum; inactive = score below 0.9.

Legend:
[1] = ATG_PBREM_CIS: Attagene CIS-FACTORIAL HepG2 Assay for human Phenobarbital-responsive Enhancer Module (PBREM) (AID 2282955); conditions: HepG2 PBREM cis-reporter, Attagene multiplexed transcription; actives raise or lower the signal
How it was run: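 HepG2 cells transiently transfected with multiple cis-regulated reporter units measure endogenous transcription factor activity; 24 h compound exposure. Reporter mRNA quantified by RT-PCR, fluorescent labelling, HpaI digestion and capillary electrophoresis; bidirectional fit versus DMSO.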

[2] = molecular target: Paired box protein Pax-6 (Homo sapiens) (UniProt P26367); assay: ATG_Pax6_CIS: Attagene CIS-FACTORIAL HepG2 Assay for human Paired Box 6 (PAX6) (AID 2282956); conditions: HepG2 CIS-FACTORIAL PAX6 reporter transcription, RNA readout; actives raise or lower the signal
How it was run: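 Readout: reporter transcript fluorescence after RT-PCR and capillary electrophoresis. Cells: HepG2, transiently transfected with cis-regulated MRTUs. Exposure 24 h. Gain or loss of signal fitted bidirectionally relative to DMSO.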

[3] = ATG_PXRE_CIS: Attagene CIS-FACTORIAL HepG2 Assay for human Pregnane X Receptor Element (PXRE) (AID 2282957); conditions: HepG2 Attagene CIS-FACTORIAL PXRE reporter, mRNA; actives raise or lower the signal
How it was run: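 Endogenous transcription factor activity in HepG2 was gauged through induction of reporter mRNA driven by a cis-regulating promoter element, sampled 24 h post-treatment. Activity was fitted in both directions against DMSO negative control.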

[4] = ATG_PPRE_CIS: Attagene CIS-FACTORIAL HepG2 Assay for human Peroxisome Proliferator-activated Response Element (PPRE) (AID 2282958); conditions: HepG2 PPRE cis-element reporter, Attagene transcription factor profiling; actives raise or lower the signal
How it was run: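 HepG2 cells are transiently transfected with multiplexed cis-promoter reporter units to report endogenous PPAR activity. After 24 h dosing, reporter mRNA is read by RT-PCR and capillary electrophoresis. Fitting is bidirectional against DMSO.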

[5] = ATG_RORE_CIS: Attagene CIS-FACTORIAL HepG2 Assay for human RAR-related Orphan Receptor Element (RORE) (AID 2282959); conditions: HepG2 Attagene cis-factorial RORE reporter, mRNA; actives raise or lower the signal
How it was run: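 HepG2 cells carrying transiently transfected cis-regulated reporter units; RORE-driven reporter mRNA quantified 24 h post-dosing by RT-PCR, 6-FAM primer extension, HpaI digestion and capillary electrophoresis. Bidirectional fit versus DMSO.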

[6] = ATG_Sox_CIS: Attagene CIS-FACTORIAL HepG2 Assay for human SRY-box transcription factor (SOX) (AID 2282960); conditions: HepG2 Attagene cis-factorial SOX reporter, mRNA; actives raise or lower the signal
How it was run: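 HepG2 cells transiently transfected with multiple cis-regulated reporter units, then dosed for 24 h. Reporter mRNA quantified by RT-PCR, fluorescent labelling, HpaI digestion and capillary electrophoresis; bidirectional fit versus DMSO.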

[7] = molecular target: Transcription factor Sp1 (Homo sapiens) (UniProt P08047); assay: ATG_Sp1_CIS: Attagene CIS-FACTORIAL HepG2 Assay for human Specificity Protein 1 (Sp1) (AID 2282961); conditions: HepG2 Sp1 cis-reporter transcription, actives raise or lower the signal
How it was run: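 HepG2 cells transiently transfected with multiplexed cis-regulated reporter constructs, chemical exposure 24 h. Reporter mRNA quantified by RT-PCR with capillary electrophoresis; bidirectional fit relative to DMSO.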

[8] = ATG_SREBP_CIS: Attagene CIS-FACTORIAL HepG2 Assay for human Sterol Regulatory Element Binding (SREBP) (AID 2282962); conditions: HepG2 Attagene cis-factorial SREBP reporter, mRNA; actives raise or lower the signal
How it was run: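 Readout: fluorescent reporter-transcript peaks resolved by capillary electrophoresis after RT-PCR. Cells were human HepG2 carrying transfected cis-promoter reporter constructs, dosed for 24 h. Gain or loss of signal was fitted against DMSO controls.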

[9] = molecular target: Signal transducer and activator of transcription 3 (Homo sapiens) (UniProt P40763); assay: ATG_STAT3_CIS: Attagene CIS-FACTORIAL HepG2 Assay for human Signal Transducer and Activator of Transcription 3 (STAT3) (AID 2282963); conditions: HepG2, Attagene cis-factorial STAT3 reporter transcription; actives raise or lower the signal
How it was run: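 Uses human liver HepG2 transiently carrying cis-regulated reporter transcription units. Following 24 h dosing, reporter mRNA induction was detected by RT-PCR and capillary electrophoresis, analysed bidirectionally versus DMSO.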

[10] = ATG_TA_CIS: Attagene CIS-FACTORIAL HepG2 Assay for human TA Basal Promoter (AID 2282964); conditions: HepG2 Attagene CIS-factorial TA basal promoter reporter; actives raise or lower the signal
How it was run: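 Transient MRTU transfection of HepG2 preceded 24 h compound exposure. Reporter mRNA levels were then read by RT-PCR with capillary electrophoresis, and this background-control endpoint was fitted bidirectionally to DMSO.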

[11] = ATG_TCF_b_cat_CIS: Attagene CIS-FACTORIAL HepG2 Assay for human T-Cell-Factor with beta-catenin (TCF/b-cat) (AID 2282965); conditions: HepG2 TCF/beta-catenin cis-reporter transcription, actives raise or lower the signal
How it was run: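 HepG2 cells transiently transfected with multiple cis-promoter-regulated reporter transcription units, so endogenous transcription factor activity is measured. Reporter mRNA read 24 hours after dosing by RT-PCR, fluorescent labelling and capillary electrophoresis; bidirectional fitting against DMSO.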

[12] = ATG_TAL_CIS: Attagene CIS-FACTORIAL HepG2 Assay for human TAL Basal Promoter (AID 2282966); conditions: HepG2 Attagene cis-factorial TAL promoter reporter; actives raise or lower the signal;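 also: background control endpoint measuring basal TAL promoter reporter mRNA not a specific factor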
How it was run: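 Endogenous transcription-factor activity is sensed in HepG2 cells through transfected cis-promoter reporter constructs. After 24 h dosing, reporter transcripts are quantified by RT-PCR and capillary electrophoresis. Gain or loss of signal is fitted relative to DMSO.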

[13] = ATG_TGFb_CIS: Attagene CIS-FACTORIAL HepG2 Assay for human Transforming Growth Factor (TGF) (AID 2282967); conditions: HepG2 Attagene CIS TGFb reporter, mRNA transcription; actives raise or lower the signal
How it was run: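 After a 24-hour incubation with compound, transfected HepG2 cells were lysed for RNA; reporter cDNA was amplified, fluorescently end-labeled and separated by CE. DMSO served as baseline for bidirectional fits.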

[14] = ATG_VDRE_CIS: Attagene CIS-FACTORIAL HepG2 Assay for human Vitamin D Receptor Element (VDRE) (AID 2282968); conditions: HepG2 VDRE cis-reporter transcription, actives raise or lower the signal
How it was run: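 Transfected HepG2 reporter cells, chemical treatment 24 h. RNA isolated, cDNA amplified with reporter-specific primers, products analysed by capillary electrophoresis. Endpoint fitted in both directions versus DMSO.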

[15] = molecular target: Nuclear receptor subfamily 1 group I member 3 (Homo sapiens) (UniProt Q14994); assay: ATG_CAR_TRANS: Attagene TRANS-FACTORIAL HepG2 Assay for human Constitutive Androstane Receptor (CAR) (AID 2282969; active = hit-call score of the fitted dose curve at least 0.9, where 1 is the maximum;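 also: activators raise reporter mRNA above DMSO so AC50 marks induction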); conditions: HepG2 Attagene TRANS-FACTORIAL CAR reporter
How it was run: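 Steps: transient transfection of HepG2 with multiple GAL4-UAS reporter units; 24 h compound incubation; RNA isolation, RT-PCR, 6-FAM primer extension, HpaI digest; capillary electrophoresis. Gain-of-signal relative to DMSO negative control.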

[16] = molecular target: Estrogen receptor (Homo sapiens) (UniProt P03372); assay: ATG_ERa_TRANS: Attagene TRANS-FACTORIAL HepG2 Assay for human Estrogen Receptor alpha (ERa) (AID 2282970; active = hit-call score of the fitted dose curve at least 0.9, where 1 is the maximum); conditions: HepG2 Attagene TRANS ERa GAL4 reporter, mRNA
How it was run: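 Transfected HepG2 cells carrying GAL4-UAS-driven reporter units were dosed for 24 hours. Total RNA was reverse-transcribed, reporter sequences PCR-amplified, FAM-labelled, HpaI-digested and resolved by capillary electrophoresis. Increases over DMSO control defined activity.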

[17] = molecular target: X-box-binding protein 1 (Homo sapiens) (UniProt P17861); assay: ATG_Xbp1_CIS: Attagene CIS-FACTORIAL HepG2 Assay for human X-box Binding Protein 1 (XBP1) (AID 2282972); conditions: HepG2 XBP1 cis-element reporter, Attagene multiplex; actives raise or lower the signal
How it was run: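 Read-out: fluorescent reporter mRNA fragments resolved by capillary electrophoresis after RT-PCR. Human HepG2 liver cells carried transfected cis-promoter reporter units and were exposed to chemicals for 24 hours. Gain or loss of signal fitted relative to DMSO baseline.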

[18] = ATG_M_19_TRANS: Attagene TRANS-FACTORIAL HepG2 Assay for M19 Transcription Factor (Internal Marker) (AID 2282974; active = hit-call score of the fitted dose curve at least 0.9, where 1 is the maximum); conditions: HepG2 Attagene TRANS-FACTORIAL M19 internal marker reporter
How it was run: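 HepG2 transiently transfected with GAL4-UAS multiplex reporter constructs, exposed 24 h; reporter RNA quantified by RT-PCR, 6-FAM labeling, HpaI digestion and capillary electrophoresis; internal background marker fitted upward versus DMSO.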

[19] = molecular target: Steroid hormone receptor ERR1 (Homo sapiens) (UniProt P11474); assay: ATG_ERRa_TRANS: Attagene TRANS-FACTORIAL HepG2 Assay for human Estrogen-Related Receptor alpha (ERRa) (AID 2282971; active = hit-call score of the fitted dose curve at least 0.9, where 1 is the maximum); conditions: HepG2 Attagene TRANS reporter, ERRa transactivation
How it was run: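 HepG2 cells were transiently transfected with multiple GAL4-UAS reporter units, then dosed with compound for 24 h. Total RNA was reverse-transcribed, reporter cDNA PCR-amplified and fluorescently labelled, and fragments resolved by capillary electrophoresis; induction was compared with DMSO.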

Measured: AC50

Estrogen receptor (Homo sapiens), sequence (P03372 whole entry, looked up, the tested form may be a part): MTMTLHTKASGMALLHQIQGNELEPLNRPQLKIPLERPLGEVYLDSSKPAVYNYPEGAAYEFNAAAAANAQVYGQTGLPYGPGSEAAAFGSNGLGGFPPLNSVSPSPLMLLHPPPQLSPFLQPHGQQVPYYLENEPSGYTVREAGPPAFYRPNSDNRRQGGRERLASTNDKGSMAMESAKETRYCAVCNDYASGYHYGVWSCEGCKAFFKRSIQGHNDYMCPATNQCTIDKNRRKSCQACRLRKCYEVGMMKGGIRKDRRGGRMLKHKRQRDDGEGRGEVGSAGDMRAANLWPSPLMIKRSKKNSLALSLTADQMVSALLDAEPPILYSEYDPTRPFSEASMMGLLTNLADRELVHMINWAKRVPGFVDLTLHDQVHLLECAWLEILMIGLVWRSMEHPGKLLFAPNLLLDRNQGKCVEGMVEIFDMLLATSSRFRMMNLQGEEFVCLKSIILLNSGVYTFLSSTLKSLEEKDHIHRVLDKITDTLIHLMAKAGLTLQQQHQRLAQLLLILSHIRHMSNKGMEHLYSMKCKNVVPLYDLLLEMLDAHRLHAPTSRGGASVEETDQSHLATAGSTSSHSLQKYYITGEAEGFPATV
X-box-binding protein 1 (Homo sapiens), sequence (P17861 whole entry, looked up, the tested form may be a part): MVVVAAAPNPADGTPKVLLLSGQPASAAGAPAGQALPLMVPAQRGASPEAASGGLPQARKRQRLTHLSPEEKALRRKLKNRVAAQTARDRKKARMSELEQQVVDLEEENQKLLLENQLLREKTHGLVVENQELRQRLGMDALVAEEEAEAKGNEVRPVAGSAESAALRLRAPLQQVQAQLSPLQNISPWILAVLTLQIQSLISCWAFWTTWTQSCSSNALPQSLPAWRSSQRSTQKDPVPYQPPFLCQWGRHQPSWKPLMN
Paired box protein Pax-6 (Homo sapiens), sequence (P26367 whole entry, looked up): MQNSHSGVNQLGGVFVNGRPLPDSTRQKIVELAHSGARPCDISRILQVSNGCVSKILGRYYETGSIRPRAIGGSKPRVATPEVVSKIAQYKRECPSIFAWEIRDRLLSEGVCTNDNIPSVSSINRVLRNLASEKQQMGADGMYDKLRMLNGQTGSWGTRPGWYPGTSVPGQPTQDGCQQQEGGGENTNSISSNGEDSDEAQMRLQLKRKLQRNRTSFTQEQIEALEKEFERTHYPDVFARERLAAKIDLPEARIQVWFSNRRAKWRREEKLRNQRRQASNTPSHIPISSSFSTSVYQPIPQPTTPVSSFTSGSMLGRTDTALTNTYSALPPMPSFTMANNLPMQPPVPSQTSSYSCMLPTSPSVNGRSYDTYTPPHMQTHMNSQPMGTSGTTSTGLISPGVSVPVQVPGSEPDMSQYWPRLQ
Transcription factor Sp1 (Homo sapiens), sequence (P08047 whole entry, looked up): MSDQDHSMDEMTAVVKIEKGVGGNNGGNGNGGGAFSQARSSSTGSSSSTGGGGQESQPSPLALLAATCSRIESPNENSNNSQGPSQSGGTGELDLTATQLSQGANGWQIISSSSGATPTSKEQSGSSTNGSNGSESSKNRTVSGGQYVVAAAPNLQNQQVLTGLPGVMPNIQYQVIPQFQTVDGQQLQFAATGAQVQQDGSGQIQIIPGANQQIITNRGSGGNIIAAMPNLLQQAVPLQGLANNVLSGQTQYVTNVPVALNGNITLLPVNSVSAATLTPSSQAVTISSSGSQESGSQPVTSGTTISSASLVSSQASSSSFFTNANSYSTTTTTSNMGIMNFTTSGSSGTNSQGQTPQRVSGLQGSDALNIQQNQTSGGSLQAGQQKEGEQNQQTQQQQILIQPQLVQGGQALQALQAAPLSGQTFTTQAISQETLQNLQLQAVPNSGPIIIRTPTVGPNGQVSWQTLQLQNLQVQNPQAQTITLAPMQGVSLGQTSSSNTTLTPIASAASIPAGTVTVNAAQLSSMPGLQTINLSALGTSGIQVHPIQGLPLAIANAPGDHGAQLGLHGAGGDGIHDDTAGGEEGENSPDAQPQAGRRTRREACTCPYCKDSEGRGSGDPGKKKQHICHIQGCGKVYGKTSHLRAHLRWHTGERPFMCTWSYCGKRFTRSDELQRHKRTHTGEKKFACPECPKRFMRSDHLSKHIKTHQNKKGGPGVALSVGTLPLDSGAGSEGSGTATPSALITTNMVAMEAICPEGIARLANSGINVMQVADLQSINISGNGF
Nuclear receptor subfamily 1 group I member 3 (Homo sapiens), sequence (Q14994 whole entry, looked up, the tested form may be a part): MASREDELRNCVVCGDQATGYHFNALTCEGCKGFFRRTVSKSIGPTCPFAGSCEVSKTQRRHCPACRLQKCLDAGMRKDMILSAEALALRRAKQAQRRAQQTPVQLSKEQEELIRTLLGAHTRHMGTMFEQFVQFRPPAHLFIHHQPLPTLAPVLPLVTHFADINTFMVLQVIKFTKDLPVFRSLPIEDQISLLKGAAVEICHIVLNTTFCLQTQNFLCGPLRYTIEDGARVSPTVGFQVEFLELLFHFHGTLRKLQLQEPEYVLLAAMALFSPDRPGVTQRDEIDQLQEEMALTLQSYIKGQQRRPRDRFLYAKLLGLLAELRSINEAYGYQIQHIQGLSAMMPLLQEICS
Steroid hormone receptor ERR1 (Homo sapiens), sequence (P11474 whole entry, looked up, the tested form may be a part): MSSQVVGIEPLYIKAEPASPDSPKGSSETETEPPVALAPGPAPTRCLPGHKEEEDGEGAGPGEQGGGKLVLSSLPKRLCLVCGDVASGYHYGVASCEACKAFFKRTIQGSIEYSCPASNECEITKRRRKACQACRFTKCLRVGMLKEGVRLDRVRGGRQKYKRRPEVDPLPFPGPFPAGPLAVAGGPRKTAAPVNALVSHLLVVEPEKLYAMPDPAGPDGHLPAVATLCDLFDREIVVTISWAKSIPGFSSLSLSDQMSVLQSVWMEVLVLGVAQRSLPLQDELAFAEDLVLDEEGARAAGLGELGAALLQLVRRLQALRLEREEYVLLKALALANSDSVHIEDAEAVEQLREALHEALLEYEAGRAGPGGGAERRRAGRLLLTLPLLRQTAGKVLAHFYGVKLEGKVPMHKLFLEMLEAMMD
Signal transducer and activator of transcription 3 (Homo sapiens), sequence (P40763 whole entry, looked up): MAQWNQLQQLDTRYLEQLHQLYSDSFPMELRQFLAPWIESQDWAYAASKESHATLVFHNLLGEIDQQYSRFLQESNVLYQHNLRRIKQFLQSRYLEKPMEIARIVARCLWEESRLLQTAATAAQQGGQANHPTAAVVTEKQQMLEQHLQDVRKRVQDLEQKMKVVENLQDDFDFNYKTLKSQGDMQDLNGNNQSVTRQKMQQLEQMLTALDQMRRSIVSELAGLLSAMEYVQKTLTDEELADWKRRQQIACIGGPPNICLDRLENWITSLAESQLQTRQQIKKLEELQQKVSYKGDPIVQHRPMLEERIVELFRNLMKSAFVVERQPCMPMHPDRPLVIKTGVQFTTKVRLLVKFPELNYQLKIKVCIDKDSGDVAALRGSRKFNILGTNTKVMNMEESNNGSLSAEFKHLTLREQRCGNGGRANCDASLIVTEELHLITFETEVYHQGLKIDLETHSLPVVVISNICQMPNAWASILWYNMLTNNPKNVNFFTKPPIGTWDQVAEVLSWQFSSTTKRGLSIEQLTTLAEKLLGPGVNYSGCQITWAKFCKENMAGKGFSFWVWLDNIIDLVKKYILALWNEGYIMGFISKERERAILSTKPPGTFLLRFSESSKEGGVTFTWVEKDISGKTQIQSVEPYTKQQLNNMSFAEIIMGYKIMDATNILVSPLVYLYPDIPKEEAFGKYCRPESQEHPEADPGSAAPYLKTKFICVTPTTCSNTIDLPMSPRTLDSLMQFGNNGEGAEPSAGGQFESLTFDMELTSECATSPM

CC(C)C1(C)N=C(c2ncccc2C(=O)O)NC1=O (stereo not drawn)
inactive: [1] | [2] | [3] | [4] | [5] | [6] | [7] | [8] | [9] | [10] | [11] | [12] | [13] | [14] | [15] | [16] | [17] | [18]

CC(C)=CC1C(C(=O)OCc2coc(Cc3ccccc3)c2)C1(C)C (stereo not drawn)
inactive: [2] | [5] | [6] | [7] | [8] | [9] | [10] | [11] | [12] | [13] | [15] | [17] | [18]
active: [1] 14.6 µM | [3] 5.63 µM | [4] 11.2 µM | [14] 14.5 µM | [16] 19.6 µM

CNC(=O)N(C)c1nnc(C(C)(C)C)s1
active: [3] 50 µM
inactive: [1] | [2] | [4] | [5] | [6] | [7] | [8] | [9] | [10] | [11] | [12] | [13] | [14] | [16] | [17]

COC(=O)c1c(C(F)F)nc(C(F)(F)F)c(C2=NCCS2)c1CC(C)C
inactive: [2] | [6] | [7] | [8] | [9] | [10] | [11] | [12] | [13] | [15] | [19] | [17] | [18]
active: [1] 0.876 µM | [3] 0.123 µM | [4] 50 µM | [5] 26.8 µM | [14] 0.879 µM | [16] 19.6 µM

COP(=S)(OC)Oc1ccc([N+](=O)[O-])c(C)c1
active: [3] 13.5 µM | [4] 50 µM | [5] 50 µM | [8] 14 µM | [14] 34.1 µM | [16] 17.9 µM | [17] 50 µM
inactive: [1] | [2] | [6] | [7] | [9] | [10] | [11] | [12] | [13] | [15] | [19] | [18]

CCCC(=NOCC)C1=C(O)CC(CC(C)SCC)CC1=O (stereo not drawn)
active: [3] 29.5 µM
inactive: [1] | [2] | [4] | [5] | [6] | [7] | [8] | [9] | [10] | [11] | [12] | [13] | [14] | [15] | [16] | [17] | [18]

Cc1c(COC(=O)[C@@H]2[C@H](/C=C(\Cl)C(F)(F)F)C2(C)C)cccc1-c1ccccc1
inactive: [2] | [4] | [5] | [6] | [7] | [8] | [9] | [10] | [11] | [12] | [13] | [15] | [17] | [18]
active: [1] 11.4 µM | [3] 2.31 µM | [14] 12.6 µM | [16] 14.9 µM

COCC(=O)N(c1c(C)cccc1C)C(C)C(=O)OC (stereo not drawn)
active: [3] 9.28 µM
inactive: [1] | [2] | [4] | [5] | [6] | [7] | [8] | [9] | [10] | [11] | [12] | [13] | [14] | [15] | [16] | [19] | [17] | [18]

CCSC(=O)N1CCCCCC1
active: [3] 15.9 µM
inactive: [1] | [2] | [4] | [5] | [6] | [7] | [8] | [9] | [10] | [11] | [12] | [13] | [14] | [15] | [16] | [19] | [17] | [18]

CS(=O)(=O)c1cc(C(F)(F)F)ccc1C(=O)c1cnoc1C1CC1
inactive: [1] | [2] | [4] | [5] | [6] | [7] | [8] | [9] | [10] | [11] | [12] | [13] | [14] | [15] | [19] | [17] | [18]
active: [3] 40.2 µM

CC(C)NC(=O)N1CC(=O)N(c2cc(Cl)cc(Cl)c2)C1=O
active: [1] 11.8 µM | [3] 5.44 µM | [4] 23.2 µM
inactive: [2] | [5] | [6] | [7] | [8] | [9] | [10] | [11] | [12] | [13] | [19] | [17] | [18]
